We go through eight molecules from PubChem BioAssay (NCI).

Test systems include SK-MEL-2 melanoma; EKVX NSCLC; SN12C renal; UO-31 renal; TK-10 renal; ACHN renal; CAKI-1 renal; A498 renal; CCRF-CEM leukemia; MOLT-4 leukemia; SR leukemia; RPMI-8226 leukemia; OVCAR-8 ovarian; OVCAR-5 ovarian; OVCAR-4 ovarian; SK-OV-3 ovarian; IGROV1 ovarian; OVCAR-3 ovarian; HS 578T breast; NCI/ADR-RES ovarian.
Common to all, as to experiment: NCI-60 one-dose screen, 48 h (100 = growth as untreated, 0 = no growth, -100 = all killed)
What all share (settings): 10 µM unless noted

About 83,000 compounds went through this panel and 20% of them were active in at least one assay; those are over-represented in the sample as a whole.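 In brief: 96-well plates, 48 h treatment, single concentration, percent growth endpoint.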 Values without a mark were called inactive. The source made the active and inactive calls. The calls were made as follows: active = growth percent below 10; inactive = the rest.

Turning to `CCOc1ccc(NC(=S)N2CCC(CCCC3CCN(C(=S)Nc4ccc(OCC)cc4)CC3)CC2)cc1`, the growth in the assay on SK-MEL-2 melanoma was 104%; with EKVX NSCLC, 60.5%; in the assay with SN12C renal, 95.9%; in the assay on UO-31 renal it was -7.89% (active); in the assay on TK-10 renal, 96.9%; in the assay with ACHN renal, 82.8%. Moreover, the growth in the assay on CAKI-1 renal was 69.7%; in the assay on A498 renal it was 79%; with CCRF-CEM leukemia, 81.6%; in the assay with MOLT-4 leukemia, 73.7%; with SR leukemia, 95.2%; in the assay with RPMI-8226 leukemia, 65.8%. Also, the growth is 92.2% with OVCAR-8 ovarian; 102% with OVCAR-5 ovarian; 85.1% in the assay on OVCAR-4 ovarian; 91.1% with SK-OV-3 ovarian; 94.5% in the assay on IGROV1 ovarian; 79.3% in the assay on OVCAR-3 ovarian. For the same molecule, the growth is 85.3% in the assay on HS 578T breast and 94% in the assay with NCI/ADR-RES ovarian.

`CC(=O)NNC(=S)N/C=C/c1c(C)ccc([N+](=O)[O-])c1[N+](=O)[O-]`: the growth in the assay on SK-MEL-2 melanoma is 92.3%; in the assay with EKVX NSCLC, 99.3%; in the assay on SN12C renal, 96.2%; with UO-31 renal, 92%; in the assay on TK-10 renal, 118%; in the assay on ACHN renal, 98.1%. Further, the growth is 98.8% in the assay on CAKI-1 renal; 105% with A498 renal; 99.9% with CCRF-CEM leukemia; 95.5% in the assay on MOLT-4 leukemia; 92.9% in the assay on SR leukemia; 103% in the assay on RPMI-8226 leukemia. Further, the growth is 102% in the assay on OVCAR-8 ovarian; 99.3% in the assay on OVCAR-5 ovarian; 106% in the assay on OVCAR-4 ovarian; 105% in the assay with SK-OV-3 ovarian; 109% in the assay with IGROV1 ovarian; 103% in the assay with OVCAR-3 ovarian. Also, the growth in the assay on HS 578T breast was 108%; in the assay with NCI/ADR-RES ovarian, 97.9%.

For `O=C(c1cccc(C(=O)c2ccc3c4c(cccc24)C(=O)N(c2ccccc2)C3=O)c1)c1ccc2c3c(cccc13)C(=O)N(c1ccccc1)C2=O`, the growth was 111% in the assay on SK-MEL-2 melanoma; 104% in the assay on EKVX NSCLC; 92.4% with SN12C renal; 89.8% with UO-31 renal; 115% with TK-10 renal; 102% in the assay on ACHN renal. Further, the growth in the assay on CAKI-1 renal is 100%; in the assay on A498 renal it was 86.7%; in the assay with CCRF-CEM leukemia, 89.9%; in the assay with MOLT-4 leukemia it was 90.9%; in the assay with SR leukemia it was 57.4%; in the assay on RPMI-8226 leukemia it was 72.4%. The growth is 88.8% in the assay on OVCAR-8 ovarian; 111% with OVCAR-5 ovarian; 77.4% in the assay with OVCAR-4 ovarian; 102% in the assay on SK-OV-3 ovarian; 104% in the assay on IGROV1 ovarian; 98.8% in the assay with OVCAR-3 ovarian. In addition, the growth is 97.6% in the assay with HS 578T breast and 96.9% in the assay on NCI/ADR-RES ovarian.

As to `COC(=O)C1(CC(C)=O)NC(=S)NC(=O)C1C#N` (centres undefined), the growth was 119% in the assay on SK-MEL-2 melanoma; 96.4% in the assay on EKVX NSCLC; 101% in the assay on SN12C renal; 92.2% with UO-31 renal; 103% in the assay on TK-10 renal; 109% with ACHN renal. The growth in the assay with CAKI-1 renal is 94.6%; in the assay on A498 renal, 147%; in the assay on CCRF-CEM leukemia it was 101%; in the assay on MOLT-4 leukemia, 108%; with SR leukemia it was 99.1%; in the assay with RPMI-8226 leukemia, 114%. For the same molecule, the growth was 112% in the assay with OVCAR-8 ovarian; 107% in the assay with OVCAR-5 ovarian; 117% with OVCAR-4 ovarian; 117% in the assay with SK-OV-3 ovarian; 111% in the assay on IGROV1 ovarian; 122% with OVCAR-3 ovarian. The growth with HS 578T breast is 96.1%; with NCI/ADR-RES ovarian, 103%.

With `CCC(C)C1CCC(O)CC1` (centres undefined), the growth in the assay on SK-MEL-2 melanoma was 104%; in the assay on EKVX NSCLC, 113%; with SN12C renal, 108%; with UO-31 renal, 90.7%; with TK-10 renal, 103%; in the assay with ACHN renal, 105%. Also, the growth with CAKI-1 renal was 96.6%; in the assay on A498 renal, 103%; in the assay with CCRF-CEM leukemia it was 125%; with MOLT-4 leukemia, 104%; in the assay with SR leukemia, 93.7%; in the assay with RPMI-8226 leukemia it was 107%. The growth is 100% in the assay on OVCAR-8 ovarian; 108% with OVCAR-5 ovarian; 99.4% with OVCAR-4 ovarian; 109% in the assay with SK-OV-3 ovarian; 110% with IGROV1 ovarian; 108% with OVCAR-3 ovarian. Further, the results for the growth with HS 578T breast and with NCI/ADR-RES ovarian were 104% and 103%, respectively.

As to `NNc1ncnc2c1ncn2C1OC(CO)C(O)C1O` (centres undefined), the growth in the assay with SK-MEL-2 melanoma was 73.5%; in the assay with EKVX NSCLC, 60.5%; in the assay on SN12C renal, 27.7%; in the assay on UO-31 renal, 38.1%; with TK-10 renal, 52.8%; in the assay on ACHN renal it was 15.2%. The growth in the assay on CAKI-1 renal was 36.1%; with A498 renal it was 43%; in the assay with CCRF-CEM leukemia, 72%; in the assay on MOLT-4 leukemia, 109%; with SR leukemia it was 17.5%; in the assay on RPMI-8226 leukemia, 51.8%. The growth in the assay with OVCAR-8 ovarian was 25.6%; in the assay on OVCAR-5 ovarian it was 54.7%; in the assay on OVCAR-4 ovarian, 45%; with SK-OV-3 ovarian it was 2.11% (active); in the assay on IGROV1 ovarian it was 66.7%; with OVCAR-3 ovarian, 9.24% (active). Further, the growth was 53% with HS 578T breast and 24.3% in the assay on NCI/ADR-RES ovarian.

As for `Cn1c(=O)[nH]c2ccccc2c1=O`, the growth in the assay on SK-MEL-2 melanoma is 111%; with EKVX NSCLC, 71.6%; in the assay with SN12C renal, 96.4%; with UO-31 renal, 95.5%; in the assay with TK-10 renal it was 94.3%; with ACHN renal, 105%. The growth was 85.3% in the assay on CAKI-1 renal; 129% with A498 renal; 108% with CCRF-CEM leukemia; 122% with MOLT-4 leukemia; 100% in the assay on SR leukemia; 112% with RPMI-8226 leukemia. The growth with OVCAR-8 ovarian is 103%; in the assay with OVCAR-5 ovarian, 123%; in the assay on OVCAR-4 ovarian, 110%; with SK-OV-3 ovarian it was 108%; with IGROV1 ovarian, 111%; in the assay on OVCAR-3 ovarian, 112%. Besides, the growth with NCI/ADR-RES ovarian is 102%.

Regarding `O=C(Oc1ccccc1Cl)c1ccc(Cl)cc1Cl`, the growth is 109% in the assay with SK-MEL-2 melanoma; 94.4% with EKVX NSCLC; 98.3% in the assay on SN12C renal; 85.4% in the assay on UO-31 renal; 103% in the assay on TK-10 renal; 103% in the assay with ACHN renal. Also, the growth is 99.8% in the assay on CAKI-1 renal; 94.2% in the assay with A498 renal; 99.9% in the assay on CCRF-CEM leukemia; 110% in the assay with MOLT-4 leukemia; 104% in the assay on SR leukemia; 98.9% in the assay on RPMI-8226 leukemia. Moreover, the growth with OVCAR-8 ovarian was 101%; with OVCAR-5 ovarian, 109%; in the assay with OVCAR-4 ovarian it was 109%; in the assay on SK-OV-3 ovarian, 99.6%; with IGROV1 ovarian, 108%; in the assay on OVCAR-3 ovarian, 107%. The growth in the assay on HS 578T breast was 93.8%; in the assay with NCI/ADR-RES ovarian, 103%.
